In the library only some 2.9% were active in any assay of this set; here they are far more common.
D3 antag: antagonists of human D3 dopamine receptor; max response, negative = inhibition, %; AID 652054; D3R cells, DiscoveRx beta-arrestin luminescence, antagonist mode; stronger effect = lower value; 360,000 tested, 2.5% active; in the data active = max response below about -50%
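Cells expressing the human receptor were seeded at 1500 cells/well, incubated overnight at 37 degrees C in 5% CO2, then exposed to library compounds with dopamine controls for 90 minutes at 37 degrees C before luminescent detection.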
B2AR arrestin: beta2AR (human) beta-arrestin recruitment activity | P07550 | beta-arrestin recruitment to beta2AR, cell-based reporter | Potency, µM (series often up to 46.1 µM), actives largely listed as activators | 330,000 tested, 0.02% active | AID 492947; note: nearly all actives have a fitted effect of over 65% in size
IDH1 R132H inh: human IDH1 R132H inhibition; O75874; IDH1-R132H enzyme, NADPH consumption, diaphorase/resazurin fluorescence; Potency, µM (titrated, usually from 76.6 µM), most hits filed as inhibitors; 390,000 tested, 0.093% active; note: nearly all actives have a fitted effect of over 65% in size
Target sequence (O75874 whole entry R132H, stated change not applied): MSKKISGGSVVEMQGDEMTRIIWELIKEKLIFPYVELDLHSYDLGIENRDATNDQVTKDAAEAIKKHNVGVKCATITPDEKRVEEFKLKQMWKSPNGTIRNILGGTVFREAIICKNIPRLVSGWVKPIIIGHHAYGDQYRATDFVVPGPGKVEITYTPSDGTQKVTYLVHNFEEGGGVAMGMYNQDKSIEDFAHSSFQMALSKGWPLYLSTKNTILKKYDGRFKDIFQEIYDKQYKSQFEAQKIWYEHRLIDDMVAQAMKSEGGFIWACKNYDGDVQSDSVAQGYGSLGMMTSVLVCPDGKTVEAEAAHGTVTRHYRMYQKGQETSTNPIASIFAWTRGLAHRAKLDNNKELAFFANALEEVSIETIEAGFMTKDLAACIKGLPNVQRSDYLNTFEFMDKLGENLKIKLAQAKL
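IDH1-R132H (0.5 ug/mL) preincubated 30 min with compound, then NADPH (0.016 mM) and alpha-KG (2 mM) added; 80 min at RT, pH 7.5. Remaining NADPH coupled via diaphorase/resazurin to fluorescence (540/590 nm); concentration-response curves normalized to no-enzyme control.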
a7 integrin act: activates integrin-mediated alleviation for muscular dystrophy; alpha7betagal myoblasts, beta-gal FDG fluorescence, 48 h; Potency, µM (doses to about 38.3 µM), hits mostly activators; 350,000 tested, 0.064% active; AID 624291; note: nearly all actives have a fitted effect of over 60% in size
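Alpha7betagal+/- myoblasts (passage 13) were plated 16-24 hr, then exposed to compounds (1:260 dilution of DMSO stock) for 48 hours at 37C. After MPER lysis, β-galactosidase reporter activity was read as FDG fluorescence (ex 480/em 540) after 30 minutes.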
D3 ag: activates the human D3 dopamine receptor | P35462 | D3R DiscoveRx beta-arrestin cells, luminescence, 90 min | max activation, % | 410,000 tested, 0.58% active | AID 652048; in the data active = max activation above about 30%
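Agonist-mode cell screen: cells plated at 1500/well and incubated overnight at 37 °C, then exposed to library compounds for 90 min at 37 °C. Detection reagent was added for 30–60 min at room temperature, and luminescence was read.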
Of the large screens only hits and unclear results are named; the others gave an inactive call; ! = not confirmed by another sample. Unless noted, calls come from the whole dose curve; as a rule, active = well fitted curve in the direction sought with a large enough effect; inconclusive = small, poorly fitted or top-dose-only effect, or another doubt; inactive = no such curve, though single readings can be large; an effect the other way counts as inactive or inconclusive.

CC(C)(C)n1nc2c(c1NC(=O)c1cc3ccccc3o1)CS(=O)(=O)C2	none
COCCCN(Cc1ccco1)C(=O)c1cc2c(s1)-c1ccccc1OC2	none (no result: D3 antag, B2AR arrestin, a7 integrin act)
NC(=S)N/N=C/c1ccccc1OC(=O)c1cc2ccccc2oc1=O	B2AR arrestin 13µM
CCC(=O)c1ccc(OCC(O)CN2CCc3ccccc3C2)cc1 (configuration not stated)	D3 antag -74.7
CSc1nc(N)nc2c1ncn2CC(=O)Nc1ccc(C)c(C)c1	none
Cc1ccc(COc2ccsc2-c2n[nH]c(=S)n2C)cc1	none
CN(C1CCCCC1)S(=O)(=O)c1ccc2c(c1)c(=O)c(C(=O)NCCc1ccc(Cl)cc1)cn2C	none (no result: D3 antag, B2AR arrestin, a7 integrin act)
Cc1ccc(C)c(CN2CCC(n3nccc3NC(=O)CCCc3ccccc3)CC2)c1	D3 antag -65
CCOC(=O)C1=NN(C(=O)c2ccc(C)cc2)C(O)(c2ccc(Cl)cc2)C1 (configuration not stated)	D3 antag -57
COc1ccccc1-n1c(SCC(=O)O)nc2c(sc(=S)n2-c2ccc(Cl)c(C)c2)c1=O	none
O=C(COC(=O)c1cc2ccccc2oc1=O)Nc1ccc(F)cc1F	a7 integrin act 4.5µM
CCC(=O)Nc1nonc1-c1nc2ccccc2n1CCC(C)C	none
CCOc1ccc(NC(=O)CCN2CCN(c3ccccc3OC)CC2)cc1	D3 antag -90.7
CC1CCN(CCc2nc3cc(NC(=O)Nc4ccccc4)ccc3n2C)CC1	D3 antag -60
COc1ccc(C(=O)NNC(=O)CSc2nnc(COc3ccccc3)n2C)cc1	none
O=S(=O)(c1ccc(F)c(F)c1)N1CCN(Cc2ccc3c(c2)OCO3)CC1	none
O=C(COC(=O)c1ccccc1OCC(=O)Nc1ccc(Br)cc1)Nc1ccccc1	D3 antag -51
COc1cccc(C(C#N)N2CCCCC2)c1O (configuration not stated)	D3 antag -74
Cc1ccccc1NC(=O)Nc1nnc([C@@H]2C[C@H](O)[C@@H](CO)O2)s1	D3 ag 54 (no result: B2AR arrestin, IDH1 R132H inh, a7 integrin act)
CO/N=C(\C(=O)N[C@@H]1C(=O)N2C(C(=O)OCOC(=O)C(C)(C)C)=C(/C=C\c3scnc3C)CS[C@H]12)c1csc(N)n1	none (no result: D3 antag, B2AR arrestin, IDH1 R132H inh, a7 integrin act)
COc1ccc(-c2nnc(SCC(=O)NC3CCCC3)nc2-c2ccc(OC)c(OC)c2)cc1OC	none (no result: D3 antag, B2AR arrestin, a7 integrin act)
COc1ccc(Cl)cc1-n1c(=S)sc2c(=O)[nH]c(SCC(=O)NCC3CCCO3)nc21 (configuration not stated)	D3 antag -58.3
Cc1ccccc1CC1CCN(CCCNC(=O)Nc2ccccc2)CC1	D3 antag -82.8
O=P(Cc1nnco1)(c1ccccc1)c1ccccc1	D3 antag -63
COc1ccc(-n2cc(C(=O)NCc3ccc(Cl)cc3)c3ccccc3c2=O)cc1	none (no result: D3 antag, B2AR arrestin, a7 integrin act)
Cc1c(C(=O)N/N=C/c2cccs2)nnn1-c1nonc1N	a7 integrin act inconclusive, D3 ag 36
COc1cc(-c2cc(C(=O)Nc3ccc(C)c(S(=O)(=O)N4CCOCC4)c3)c3ccccc3n2)cc(OC)c1OC	IDH1 R132H inh inconclusive, D3 ag 33
CCOc1cccc(C(=O)Nc2cccc(-c3nnc(-c4ccccc4)o3)c2)c1	D3 ag 38.6
COC(=O)/C(=C\C(=O)c1ccccc1)Nc1cccc(C(F)(F)F)c1	D3 antag -76.3
O=C(CCCc1ccccc1)Nc1ccnn1C1CCN(Cc2ccccc2F)CC1	none
O=C(c1ccc(CS(=O)c2ccccc2Cl)o1)N1CCN(c2ccccc2F)CC1 (configuration not stated)	none (no result: D3 antag, B2AR arrestin, a7 integrin act)
NCCC(=O)[N-][C@@H](Cc1cnc[nH]1)C(=O)O.[Zn]	none (no result: D3 antag, B2AR arrestin, IDH1 R132H inh, a7 integrin act)
COc1cccc(OC)c1OCC(C)CNCC1CCCO1 (configuration not stated)	D3 antag -66.9
Cn1ccc(C(=O)Nc2cccnc2Cl)n1	a7 integrin act 10µM
Cc1oc(-c2cccc(Cl)c2)nc1CN1CCC(C(=O)N2CCN(c3ccccn3)CC2)CC1	D3 antag -51 (no result: B2AR arrestin)
CC(CN(C)C)CN1c2ccccc2Sc2ccccc21 (configuration not stated)	none (no result: a7 integrin act)
Cc1cc(C)n(-c2nc(NC(C)C)nc(NC(C)C)n2)n1	D3 antag -50.5, B2AR arrestin 12.6µM
O=C(Nc1ccc(Nc2ccccc2)cc1)c1cc([N+](=O)[O-])ccc1Cl	D3 antag -51
COc1ccccc1N1CCN(CC(O)COc2ccc(C)cc2C(C)(C)C)CC1 (configuration not stated)	none (no result: D3 antag, B2AR arrestin, a7 integrin act)
O=C(CN1CCc2ccccc2C1)Nc1ccc(Br)cc1	D3 antag -52
CSc1ccc(CN2CCC(C)(Oc3cccc(F)c3)C2)cc1 (configuration not stated)	D3 antag -92 (no result: B2AR arrestin, IDH1 R132H inh, a7 integrin act)
CCSc1nc2sc3c(c2c(=O)[nH]1)CCCC3	none
O=C(NCc1ccccc1Cl)c1ccccc1NC(=O)c1nsc2ccccc12	none (no result: D3 antag, B2AR arrestin, a7 integrin act)
O=C(O)C(O)C(O)c1nc2ccccc2[nH]1 (configuration not stated)	none
CCCCCCSc1ccc(-c2nc3cc(C)ccn3c2NC2CCCCC2)cc1	none
COC(=O)c1ccc(CSc2nc3c(cnn3-c3ccc(Cl)cc3)c(=O)[nH]2)o1	none
O=C(NCCC1=CCCCC1)c1ccc2c(c1)N(Cc1ccc(Cl)cc1)C(=O)c1ccccc1S2(=O)=O	none (no result: D3 antag, B2AR arrestin, a7 integrin act)
CC(C)(CO)NC12CC3CC(CC(C3)C1)C2	none
Cc1ccc(-c2nc3ccccc3[nH]2)cc1NC(=S)NC(=O)c1ccccc1Br	D3 antag -51
Cc1ccc(-n2c(=O)[nH]c3cc(C(=O)NC4CCN(Cc5ccccc5)CC4)ccc3c2=O)cc1	D3 antag -93
OC(COc1cccc2ccccc12)CN1CCN(c2cccc(Cl)c2)CC1 (configuration not stated)	D3 ag 45
O=C(Cc1cccs1)N1CCN(c2nc(-c3ccc(Cl)cc3)cs2)CC1	D3 ag 36
Cc1ccc(C)c(N2CCN(CCCc3ccccc3)CC2)c1	D3 antag -65
CCOc1ccccc1NC(=O)c1ccc2c(Cl)c3c(nc2c1)CCCC3	none (no result: D3 antag, B2AR arrestin, a7 integrin act)
CS(=O)(=O)c1ncc(Cl)c(C(=O)Nc2ccc3ccccc3c2)n1	D3 antag -117
Cc1cc(NS(=O)(=O)c2ccc(NC(=O)C(F)(F)F)cc2)nc(C)n1	D3 ag 30.4
COc1cccc(NC(=O)C(Cc2ccccc2)NS(=O)(=O)c2ccc3c(c2)oc(=O)n3C)c1 (configuration not stated)	none (no result: D3 antag, B2AR arrestin, a7 integrin act)
COc1ccc(C2CC(=O)c3c(C)nc(N4CCN(C=O)CC4)nc3C2)c(OC)c1 (configuration not stated)	none (no result: D3 antag, B2AR arrestin, a7 integrin act)
Cc1ccc(C)c(N2CCN(C(=O)C3CCN(Cc4nc(-c5cccc(Cl)c5)oc4C)CC3)CC2)c1	none (no result: D3 antag, B2AR arrestin, a7 integrin act)
Cc1cccc(-n2[nH]c3c4c(ccc3c2=O)C(=O)c2ccccc2C4=O)c1	D3 antag -64
Cc1cccc(C)c1NC(=O)N1CCC(C(N)=O)(N2CCCCC2)CC1	none (no result: D3 antag, B2AR arrestin, a7 integrin act)
CCC(c1nnnn1Cc1cccs1)N1CCN(C2CCCC2)CC1 (configuration not stated)	D3 antag -63
